# Measurements published in ChEMBL document CHEMBL3988442, “University of Dundee, Small-Polar-MMV Screening Library” (2021).
# About 13,000 (27%) of roughly 48,000 compounds showed an effect of 50% or more. The list shows a part of the results.
# System: Wolbachia pipientis
# Test: Anti-Wolbachia Cell-Based Screen
# Format: functional
# Set-up: scale not given: in the data most compounds retested in dose-response had high values
# Conditions: 5 µM
row,Compound,Percent Effect [%]
1,COCc1ncn2c1CN(C(=O)Nc1cccc(OC)c1)CC2,106.3
2,COc1ccc(-c2nc3c([nH]2)CCNC3C(=O)O)c2ccccc12 (stereo unspecified),-1.412
3,CCSc1ncc(CN(Cc2cnn(C)c2)CC(C)C)cn1,-10.44
4,NC(=O)c1cnn2c1NCC(CNCCc1ccco1)C2 (stereo unspecified),-4.106
5,CC1CN(C)c2ccccc2CN1C(=O)c1cc[nH]c(=O)c1 (stereo unspecified),-17.5
6,O=C(NCCCn1cnnc1)C1CCCN(C2CCCC2)C1 (stereo unspecified),8.155
7,O=C(COC1CCOC1)N(CC(F)F)c1cccc(Cl)c1 (stereo unspecified),-1.811
8,Cc1cccc(-c2nccnc2C2CCN(C)CC2)c1C,64.83
9,CCOc1ccc(Cl)c(C(=O)N2CCCSCC2)n1,87.04
10,CC(C)CC(=O)N1CC(=O)c2sc(Nc3ccc(F)cc3F)nc2C1,102.3
11,CC(C)(C)CNC[C@H]1Cn2c(-c3ccccc3)cnc2CO1,-15.45
12,COC(=O)CC(c1cnn(C)c1)c1oc(C)cc(=O)c1O (stereo unspecified),15.74
13,CN(C)C(=O)CCC1CCCN(Cc2cccc(-c3ccccn3)c2)C1 (stereo unspecified),9.493
14,O=C(NCC1CC2(CO1)CN(Cc1cccs1)C2)C1CCC1.O=C(O)C(F)(F)F (stereo unspecified),112.2
15,O=C(c1ccco1)N1CCC2(CCCN(c3ncc(F)cn3)C2)C1 (stereo unspecified),95.74
16,Cc1cc(C(=O)NCCN2CCCC(C)C2)nn1C (stereo unspecified),-3.799
17,CCOCC1CN(Cc2ccoc2)Cc2ncn(CC3CC3)c21 (stereo unspecified),-9.148
18,CN(C)C(=O)N1C[C@@H]2CCCO[C@@H]2[C@H](N(C)Cc2ccco2)C1.O=C(O)C(F)(F)F,-2.152
19,CCc1nc(Cn2c(=O)n(CC)c3ccccc32)no1,-6.157
20,O=C(CSc1nnc[nH]1)NCc1sccc1Br,-6.223
21,CC(C)c1noc(C(C)N2CCN(Cc3noc(C4CC4)n3)CC2)n1 (stereo unspecified),18.72
22,O=C(NCc1csc(Br)c1)c1ccncc1,3.838
23,O=C1CCCN1CC1CN(C(=O)C2CCOCC2)Cc2nccn2C1 (stereo unspecified),-10.76

row,Compound,Percent Effect [%]
1,COc1cccc(CCC(=O)N2CCCC(n3cc(C)cn3)C2)c1 (stereo unspecified),-1.259
2,CCCC(C)NCc1cnc(-c2cccc(C)c2)nc1 (stereo unspecified),4.812
3,COc1cc(N(C)Cc2cc(C(C)(C)C)n[nH]2)ncn1,-14.87
4,COc1cccc(CC(=O)N2CCCN(c3ccnc(C)c3)CC2)c1,-23.77
5,CN1CCC(c2nnc(CN3CCCC3)n2C2CC2)CC1,3.888
6,CCc1cnc(C)nc1NCCSc1nnc(C)n1CC,-6.357
7,COCCN1CCN(Cc2ccc(C(C)=O)cc2)[C@H]2CS(=O)(=O)C[C@H]21,-2.157
8,O=C(CN1C(=O)CCNC1=O)N1CCOC(c2ccc(F)cc2)C1 (stereo unspecified),13.31
9,Cc1ccc(CC(=O)N2CCCC(c3n[nH]c4nccnc34)C2)cc1 (stereo unspecified),102
10,Cc1nc(C)n(CC2CCCCN2c2ccnc(-c3ccccc3)n2)n1 (stereo unspecified),-2.922
11,CN(C)S(=O)(=O)N1CC[C@]2(O)CCN(CCCc3cccnc3)C[C@@H]2C1,99.63
12,CCC(=O)Nc1ccccc1Sc1nc(Br)nn1C,107.5
13,COc1ccc(C(=O)NCC(c2cccn2C)N2CCCC2)c(OC)c1 (stereo unspecified),6.724
14,CC(C)(C)NC(=O)N1CCN2C(=O)OCC2C1 (stereo unspecified),-12.64
15,CCC(C)(CC(=O)OC)NCc1cc(C)on1 (stereo unspecified),-8.886
16,CC1CCc2sc(C(=O)Nc3cnn(C)c3)cc2C1 (stereo unspecified),18.64
17,Cc1ncsc1C(=O)NCc1ccc(-c2n[nH]cc2C(=O)N(C)C)cc1,72.18
18,CC(NC(=O)Nc1ccccc1CN1CCOCC1)c1nccs1 (stereo unspecified),15.83
19,CS(=O)(=O)CC(=O)N1C[C@@H]2COC[C@]2(c2nnc(C3CC3)o2)C1,-25.79
20,COCC(=O)NC[C@H]1CC[C@H](c2nnc(-c3cccnc3)o2)CC1,199.6
21,CN(CCCOc1ccc(F)cc1)Cc1nc2c(cnn2C)c(=O)[nH]1,-3.245
22,CN1C(=O)CCCC12CCCN(C(=O)c1ccoc1)C2 (stereo unspecified),102.5
23,CN1Cc2ccccc2CC2(CCN(Cc3nccn3C)CC2)C1=O,94.48

row,Compound,Percent Effect [%]
1,CC(C)Oc1ncccc1CNC(=O)N1CCC1c1ccccc1 (stereo unspecified),-10.96
2,CC(=O)N[C@@H]1CN(C2CCN(c3ccccc3F)CC2)C[C@H]1C(C)C,33.97
3,Nc1cc(-c2cc(C(=O)O)ccc2Cl)c2cc[nH]c2n1,2.257
4,COCCC(=O)N1CCC2(COCc3cnc(-c4cccnc4)nc32)C1 (stereo unspecified),82.83
5,CN(C)CCN(Cc1cccnc1)C(=O)c1ccn(-c2ccccc2)n1,1.059
6,CC(C)=CCS(=O)(=O)Cc1ccn(-c2cccc(F)c2)n1,-8.164
7,Cc1ccc(CN2CCOC3(CCN(C(=O)C4CCOC4)CC3)C2)cc1.O=C(O)C(F)(F)F (stereo unspecified),2.988
8,C[C@@H](NC(=O)c1cnccn1)c1c(-c2ccc(F)cc2)noc1C(=O)O,0.3029
9,COCc1ccc(C(=O)N2CCN(CC3CC3)[C@@H]3CS(=O)(=O)C[C@@H]32)o1,-14.33
10,COc1ccc(OC)c(C2C3=C(COC3=O)Nc3[nH]nc(C)c32)c1 (stereo unspecified),5.984
11,Cc1ccoc1C(=O)N1C[C@@H]2COC[C@]2(CNS(C)(=O)=O)C1,15.9
12,N#Cc1ccc(F)c(CSCCN2CCOCC2)c1,-32.26
13,Cc1nn(-c2ccccn2)c(C)c1[C@@H]1C=C[C@@H](NC(=O)NC(C)C)C1,4.559
14,CC(=O)N1CCC(n2nccc2-c2cnc(NCCO)nc2)CC1,90.32
15,CC(C)Cc1cc(NC(=O)c2cccnc2)n(C)n1,95.88
16,COc1ccc(C(=O)Nc2cc(CC(C)C)nn2C)cc1,109.3
17,F[C@@H]1CN(Cc2nccs2)C[C@@H]1OCc1nc2cnccc2[nH]1,1.083
18,CN(CCOc1cccc(CNC(=O)C2CC2)c1)C1CCOCC1,-18.9
19,Cc1cc2c(N3CCCC(OCc4cccnc4)C3)ncnc2s1 (stereo unspecified),0.4664
20,CNC(=O)C1Cn2ccnc2C2(CCN(Cc3csc(C)n3)CC2)O1 (stereo unspecified),2.029
21,CC(C)N(C)Cc1cnc2n1CCN(Cc1cccc(F)c1)C2.O=C(O)C(F)(F)F.O=C(O)C(F)(F)F,118.2
22,CC(C)(C)c1cc(NC(=O)CN2CCCC2Cn2cncn2)on1 (stereo unspecified),8.198
23,CSc1ccc(CNC2CCN(CCc3ccncc3)CC2)cc1,-23.46

row,Compound,Percent Effect [%]
1,CO[C@H]1COCCN(C(=O)c2ccc(F)cc2)C1,0.8542
2,CCOc1c(Br)cc(/C=C/c2ncc(C(=O)O)s2)cc1OC,109.6
3,CCOCCNC(=O)Cc1cccc(I)c1,3.378
4,CC(C)(C)c1cn(C2CCN(C(=O)c3cnccn3)CC2)nn1,-4.102
5,O=C(c1cnc(NCC2CCCO2)c(Cl)c1)N1CCCCC1 (stereo unspecified),21.16
6,CC(C)(C)CN1CC[C@H](c2nnc(Cc3c[nH]c4ccccc34)o2)C1,1.678
7,O=C(NCCn1ccnc1)N1CCCN(Cc2cccs2)CC1,115.6
8,CC[C@H]1COCCN1C(=O)c1cnc(C(C)C)nc1C,-0.1974
9,NC(=O)CCOc1ccc(NC(=O)c2ccccc2OC(F)F)cc1,5.121
10,Cc1ccc(=O)n(CC(=O)N(C)Cc2csc(-c3cccs3)n2)n1,-12.57
11,Cc1ccc(-c2noc(C(O)CC(C)C)n2)nn1 (stereo unspecified),-5.785
12,COc1ccc(F)c(NCC(C)(C)S(C)(=O)=O)c1,34.79
13,O=C(C1CCC2(CCN(c3nncs3)CC2)C1)N1CCCC1 (stereo unspecified),-10.32
14,Cc1cc(CNc2ccc(C(F)(F)F)cc2)no1,98.51
15,Cc1cc(C)c2cc(CNCc3ccccc3)c3nn(C)c(=O)n3c2c1,-7.626
16,CN(C(=O)CCOc1ccccc1)C1CCN(CC2CCOC2)CC1 (stereo unspecified),-10.27
17,CCn1nc(C)c(C(C)Nc2cc(C3CCNCC3)nc(C)n2)c1C (stereo unspecified),97.89
18,Cc1[nH]ncc1CCCNC(=O)Nc1ccc(F)cc1,17.19
19,O=C(C1=CCCC1)N1CC[C@]2(C[C@H](OCc3cccnc3)CO2)C1.O=C(O)C(F)(F)F,-2.821
20,CC(C)NC(=O)c1cc(-c2ccc(S(C)(=O)=O)cc2)nc2c1cnn2C,95.41
21,COc1ccc(C(=O)N2CCC(c3nccn3C(C)C)CC2)cc1OC,-4.969
22,CC(C)(C)OC(=O)N1CSC[C@@H]1C(=O)NCc1ccncc1,-9.296
23,CCS(=O)(=O)N1Cc2nccn2CC(COc2cccnc2)C1 (stereo unspecified),-25.66

row,Compound,Percent Effect [%]
1,CCN1Cc2cc3c(cc2NCCC1=O)OCO3,124.2
2,CCCNC(=O)CSc1nnc2[nH]c(=O)cc(CC)n12,-17.32
3,Cc1cnn(CC2CCCCN2C(=O)c2nccnc2N)c1 (stereo unspecified),123.3
4,CCNC(=O)[C@@H]1C[C@H](NC(=O)c2ccc(C)s2)CN1Cc1ccc(C)o1,103.2
5,Cc1nn(C)c(C)c1CN(C)C(=O)C1COc2ccccc2C1 (stereo unspecified),-11.47
6,Cc1cc(C(=O)N2C[C@H]3CC[C@@H]2CN(C)C3)ccc1Cl,-9.049
7,c1nc(N2CCCCC2Cn2cncn2)c2ccsc2n1 (stereo unspecified),0.5498
8,Cc1ccc2cc(C(=O)N3CCN(C(=O)N(C)C)CC3)ccc2n1,1.001
9,Cc1noc(C)c1CCC(=O)N1CCCC(n2ccnc2C)C1 (stereo unspecified),-0.2444
10,Cc1ncc2c(n1)CCN(Cc1nc3ccccc3o1)C2,7.952
11,Cc1cnn(CC2CCCN2C(=O)CCc2c(C)noc2C)c1 (stereo unspecified),111.6
12,CCc1nc(CCNC(=O)NC2CCC(=O)N(C)C2)sc1C (stereo unspecified),-4.769
13,O=C(c1ccccn1)N1C[C@@H]2CC[C@H](C1)N(C(=O)Cc1cccs1)C2,-18.37
14,c1cncc(CN2CCC(NCCc3ccc4c(c3)OCO4)CC2)c1,3.399
15,c1ccc2nc(N3CCCCC3)c(NCc3nnc4n3CCC4)nc2c1,-16.15
16,CC(=O)Nc1ccc(CNC2COc3c2ccc(C)c3C)cc1 (stereo unspecified),-7.711
17,Cc1ccccc1CN(Cc1ccccn1)C(=O)CNS(C)(=O)=O,-13.04
18,COCc1cc(N(C)Cc2ncnn2C)nc(C(C)(C)C)n1,-13.36
19,O=C(NCCNc1cc(-n2cccc2)ncn1)c1cccs1,19.24
